Records with an inconclusive call do not appear. Values without a mark were called inactive. Calls come from the whole dose curve; as a rule, active = well fitted inhibition curve with a large enough effect; inconclusive = small, poorly fitted or top-dose-only effect; inactive = flat fitted curve, though single readings scatter.
The molecules below were run against Luciferin 4-monooxygenase (Photinus pyralis) (UniProt P08659) (assay: Biochemical firefly luciferase enzyme assay for NPC (AID 624030;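 note: purified P. pyralis luciferase at 10 nM with luciferin and ATP substrate; 0% = DMSO and -100% = full luciferase inhibition by PTC124 control; nearly all actives have a fitted effect of over 70% in size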)). Conditions: purified P. pyralis luciferase, luminescence, 5 min; series mostly up to 58.6 µM; activity change, negative = inhibition: at the top concentration.
Chain of Luciferin 4-monooxygenase (Photinus pyralis) (P08659 whole entry, looked up): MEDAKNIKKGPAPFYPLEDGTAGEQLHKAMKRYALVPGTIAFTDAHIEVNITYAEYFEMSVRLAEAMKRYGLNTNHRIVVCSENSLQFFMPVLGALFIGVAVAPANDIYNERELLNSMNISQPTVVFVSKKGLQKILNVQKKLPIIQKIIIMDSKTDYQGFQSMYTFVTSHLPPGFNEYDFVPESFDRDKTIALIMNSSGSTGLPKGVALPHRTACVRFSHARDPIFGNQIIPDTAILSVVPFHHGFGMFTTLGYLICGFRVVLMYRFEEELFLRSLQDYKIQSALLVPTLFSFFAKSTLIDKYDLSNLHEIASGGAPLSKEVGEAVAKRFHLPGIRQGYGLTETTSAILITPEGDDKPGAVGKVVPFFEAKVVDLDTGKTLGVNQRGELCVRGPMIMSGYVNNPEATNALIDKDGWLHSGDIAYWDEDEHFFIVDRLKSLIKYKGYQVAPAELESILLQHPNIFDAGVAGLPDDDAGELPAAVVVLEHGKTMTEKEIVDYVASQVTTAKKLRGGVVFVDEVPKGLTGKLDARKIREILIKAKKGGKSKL
In short: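 Counter-screen for direct inhibition of the luciferase enzyme by approved-drug library compounds, run at 10 nM enzyme in 50 mM Tris acetate (final). Luminescence was read within 5 min of enzyme-buffer addition and normalized to PTC124 versus DMSO (0%).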

Row | SMILES | activity change, negative = inhibition
1 | COc1ccc(CN(CCN(C)C)c2ncccn2)cc1 | -4.79%
2 | CC(C)Cn1cnc2c1c(=O)n(C)c(=O)n2C | 2.3%
3 | COP(=O)(OC)OC(c1ccc(Cl)cc1)P(=O)(OC)OC (stereo not drawn) | 0.27%
4 | CCN(CC)CCNC(=O)c1cc(Br)c(N)cc1OC | 0.179%
5 | O=C(Nc1ccc([N+](=O)[O-])cc1)Nc1ccc([N+](=O)[O-])cc1 | 5.96%
6 | Cc1ccc(-c2ncc(Cl)cc2-c2ccc(S(C)(=O)=O)cc2)cn1 | 2.49%
7 | Cc1cc2c(OCC(CNC(C)(C)C)OC(=O)c3ccccc3)cccc2[nH]1 (stereo not drawn) | 9.91%
8 | O=C(NC1CCN(CCc2c[nH]c3ccccc23)CC1)c1ccccc1 | 2.62%
9 | CN(C)CCC[C@@]1(c2ccc(F)cc2)OCc2cc(C#N)ccc21 | 0.731%
10 | CN(C)CCN1C(=O)c2ccccc2N(C)c2ccccc21 | 3.06%
11 | C=C[C@H]1CN2CC[C@H]1C[C@H]2[C@H](O)c1ccnc2ccc(OC)cc12 | 4.72%
12 | CC(C)(C)NC[C@H](O)COc1cccc2c1CCCC2=O | -4.64% [at 24.9 µM]
13 | CC(=O)O[C@H]1C[C@@H]2CC[C@@H]3[C@H](CC[C@@]4(C)[C@H]3C[C@H]([N+]3(C)CCCCC3)[C@@H]4OC(C)=O)[C@@]2(C)C[C@@H]1N1CCCCC1 | -0.98%
14 | CN1CCN(C2=Nc3cc(F)ccc3Cc3ccccc32)CC1 | 1.75%
15 | CC(=O)OCC(=O)[C@H]1CC[C@H]2[C@@H]3CCC4=CC(=O)CC[C@]4(C)[C@H]3CC[C@]12C | -0.941%
16 | CCCCCCCCCCCCOCCOCCOCCOCCOCCOCCOCCOCCOCCO | -5.69%
17 | FC(F)(F)C(F)(F)C(F)(F)C(F)(F)C(F)(F)C(F)(F)C(F)(F)C(F)(F)Br | -0.0974%
18 | CC(=O)Nc1ccc(OCC(O)CNC(C)C)cc1 (stereo not drawn) | 2.96%
19 | Cc1cc(CC(=O)O)c(C)n1-c1ccc(Cl)cc1 | 0.822%

Row | SMILES | activity change, negative = inhibition
20 | O=C(CCCN1CC=C(n2c(=O)[nH]c3ccccc32)CC1)c1ccc(F)cc1 | 1.12%
21 | CCCCNC(=O)NS(=O)(=O)c1ccc(N)cc1 | 1.24%
22 | Clc1cccc(C(c2ccc3nc[nH]c3c2)n2ccnc2)c1 (stereo not drawn) | -6.73%
23 | C=CCN1CCc2nc(N)sc2CC1 | 0.635%
24 | Cl/C(=C\n1cncn1)c1ccc(Cl)cc1Cl | -8.79%
25 | CCC1Nc2cc(Cl)c(S(N)(=O)=O)cc2S(=O)(=O)N1 (stereo not drawn) | 0.215%
26 | CC(=O)Nc1ccc(OC(=O)c2ccccc2OC(C)=O)cc1 | -10.2%
27 | O[C@@H](c1cc(C(F)(F)F)nc2c(C(F)(F)F)cccc12)[C@H]1CCCCN1 | 7.04%
28 | CNCCc1ccccn1 | 1.09% [at 24.9 µM]
29 | CC(C)(Cc1c[nH]c2ccccc12)NCC(O)COc1ccccc1C#N (stereo not drawn) | 7.17%
30 | CC1CCc2c(N3CCC(O)CC3)c(F)cc3c(=O)c(C(=O)O)cn1c23 (stereo not drawn) | 0.732%
31 | CCOC(=O)c1c(N)sc2c1CCN(Cc1ccccc1)C2 | -1.65%
32 | OCCOCCN1CCN(C2=Nc3ccccc3Sc3ccccc32)CC1 | -1.78%
33 | C[N+]1(CC2COC(c3ccccc3)(C3CCCCC3)O2)CCCCC1 (stereo not drawn) | 4.21%
34 | CCCCCN=C(N)N/N=C/c1c[nH]c2ccc(OC)cc12 | 11.3%
35 | Oc1ccccc1C=NCc1ccccc1 | -0.186%
36 | CN1CCC[C@@H]1CCO[C@](C)(c1ccccc1)c1ccc(Cl)cc1 | 11.2%
37 | CCOCCn1c(N2CCCN(C)CC2)nc2ccccc21 | -2.7%
38 | c1ccc(-c2nc[nH]c2-c2ccccc2)cc1 | -4.55%

Reference: PubChem BioAssay (NCATS)
